From PubChem BioAssay (EPA / NIEHS)
Results filed as inconclusive are left out. The source made the active and inactive calls. How the source made its calls: active means hit-call score of the fitted dose curve at least 0.9, where 1 is the maximum; inconclusive means response in the unintended direction; inactive means score below 0.9.

Molecular target: Thyroid hormone receptor alpha (Rattus norvegicus) + Thyroid hormone receptor beta (Rattus norvegicus) (UniProt P18113+P63059)
Test: TOX21_TR_LUC_GH3_Antagonist_Followup: Tox21 GH3 Thyroid Hormone Receptor Antagonism Luciferase Follow-Up Assay (AID 2283942)
Description: TOX21_TR_LUC_GH3_Agonist_Followup is a secondary assay for the TOX21_TR_LUC_GH3_Agonist assay. TOX21_TR_LUC_GH3_Agonist_Followup is a cell-based, single-readout assay that uses GH3, a rat pituitary gland cell line, with measurements taken at 28 hours after chemical dosing in a 1536-well plate.TOX21_TR_LUC_GH3_Antagonist_Followup is one of one assay component(s) measured or calculated from the TOX21_TR_LUC_GH3_Antagonist_Followup assay. It is designed to make measurements of luciferase induction, a form of inducible reporter, as detected with bioluminescence signals by CellTiter-Glo Luciferase-coupled ATP quantitation technology.Data from the assay component TOX21_TR_LUC_GH3_Antagonist_Followup was analyzed into 1 assay endpoint. This assay endpoint, TOX21_TR_LUC_GH3_Antagonist_Followup, was analyzed in the positive analysis fitting direction relative to DMSO as the negative control and baseline of activity. Using a type of inducible reporter, gain-of-signal activity can be used to understand changes in the reporter gene as they relate to the gene THRA and THRB in the GH3 cell line using a luciferase reporter. Furthermore, this assay endpoint can be referred to as a primary readout, because the performed assay has only produced 1 assay endpoint. This assay endpoint is designated followup because it was a confirmatory screen following the primary qHTS assay.
Cell Media Required: Growth (90% DMEM/F-12, 10% Fetal Bovine Calf Serum, 100U/ml Penicillin, 100 ug/ml Streptomycin), Assay (10ng/mL sodium selenite, 10 ug/mL humanapo-transferrin, 10 uM ethanolamine, 10 ug/mL insulin, 500 ug/mL bovine serum albumin (BSA))Assay Protocol: Cells were seeded at 1,500/well in 5 uL (agonist mode) and 4 uL (antagonist mode) of the assay medium in 1,536-well white/solid plates (Greiner Bio-One North America) using a Multi drop Combi (Thermo Fisher Scientific) dispenser. Chemical samples were serially diluted in DMSO, yielding 15 concentrations for testing. After 5-h incubationat 37C/5% carbon dioxide (CO2) for cell attachment, 23 nL of serially diluted compounds (yielding 92 uM to 5nM final assay concentration) and positive control (T3; agonist format), DMSO only (antagonist format) were transferred to the assay plates using a Pintool station (Wako). To screen compounds that antagonize T3-induced transactivation of TR, an extra 1 uL of T3 was added using a BioRAPTER Flying Reagent Dispenser (FRD; Aurora Discovery on the top of the cell/compound mixtures to achieve a final agonist concentration of 1.0 nM.The assay plates were in cubated at 37C/5% CO2 for 24 h. For the luciferase reporter gene assay, 5 uL/well (agonist format) and 4 uL/well (antagonist format) ONE-Glo reagent (Promega Corporation) was added using an FRD and after 30-min incubation at room temperature, the luminescence intensity was measured using a ViewLux plate reader. Data were expressed as relative fluorescence units (cell viability assay) and relative luminescence units (luciferase reporter assay).

| Structure (SMILES) | outcome | AC50 |
| --- | --- | --- |
| CC(C)=CCC1=C(O)c2ccccc2C(=O)C1=O | inactive | – |
| Nc1ccc2cc3ccc(N)cc3nc2c1 | – | 13.1 µM (active) |
| Cc1c(Nc2ncccc2C(=O)O)cccc1C(F)(F)F | inactive | – |
| CCCCCCNC(=O)n1cc(F)c(=O)[nH]c1=O | – | 12 µM (active) |
| C#CCC(Cc1cnc2nc(N)nc(N)c2n1)c1ccc(C(=O)N[C@@H](CCC(=O)O)C(=O)O)cc1 (stereo partly specified) | inactive | – |
| COc1cc([C@@H]2c3cc4c(cc3[C@H](O)[C@H]3COC(=O)[C@H]23)OCO4)cc(OC)c1OC | inactive | – |
| CC[C@@]1(O)C[C@@H]2CN(CCc3c([nH]c4ccccc34)[C@@](C(=O)OC)(c3cc4c(cc3OC)N(C)[C@H]3[C@@](O)(C(=O)OC)[C@H](OC(C)=O)[C@]5(CC)C=CCN6CC[C@]43[C@@H]65)C2)C1 | – | 17.5 µM (active) |
| CC(=O)Nc1ccn(C2COC(COC(=O)c3ccccc3)O2)c(=O)n1 (stereo unspecified) | inactive | – |
| O=c1[nH]c(=O)n([C@H]2C[C@H](O)[C@@H](CO)O2)cc1F | inactive | – |
| CC(C(=O)O)c1ccc(N2Cc3ccccc3C2=O)cc1 (stereo unspecified) | inactive | – |
| O=[Se](O)O | – | 4.84 µM (active) |
| O=C(CCCCCCCCC#CI)Oc1ccccc1 | inactive | – |
| NC(N)=NCc1cccc(I)c1 | inactive | – |
| O=C(CCCCCCC(=O)Nc1ccccc1)NO | – | 5.8 µM (active) |
| CC(C)N=C(N)/N=C(\N)Nc1ccc(Cl)cc1 | inactive | – |
| COc1ccc2nc(NC(=O)Nc3ccccc3)sc2c1 | inactive | – |

| Structure (SMILES) | outcome | AC50 |
| --- | --- | --- |
| CO[C@H]1C[C@@H]2CC[C@@H](C)[C@@](O)(O2)C(=O)C(=O)N2CCCC[C@H]2C(=O)O[C@H]([C@H](C)C[C@@H]2CC[C@@H](OCCO)[C@H](OC)C2)CC(=O)[C@H](C)/C=C(\C)[C@@H](O)[C@@H](OC)C(=O)[C@H](C)C[C@H](C)\C=C/C=C/C=C/1C | – | 0.00976 µM (active) |
| CCCCCOc1ccc(C2SC(=O)NC2=O)cc1OCC (stereo unspecified) | inactive | – |
| Brc1cc(Oc2cc(Br)c(Br)c(Br)c2Br)c(Br)c(Br)c1Br | inactive | – |
| CO[C@H]1C[C@@H]2CC[C@@H](C)[C@@](O)(O2)C(=O)C(=O)N2CCCC[C@H]2C(=O)O[C@H]([C@H](C)C[C@@H]2CC[C@@H](O)[C@H](OC)C2)CC(=O)[C@H](C)/C=C(\C)[C@@H](O)[C@@H](OC)C(=O)[C@H](C)C[C@H](C)\C=C/C=C/C=C/1C | – | 0.00703 µM (active) |
| Nc1c2ccccc2nc2ccccc12 | – | 6.25 µM (active) |
| O=C1C(=O)c2ncccc2-c2cccnc21 | inactive | – |
| CC[C@@]1(O)C(=O)OCc2c1cc1n(c2=O)Cc2cc3c(CN(C)C)c(O)ccc3nc2-1 | inactive | – |
| CO[C@H](C(=O)[C@@H](O)[C@@H](C)O)C1Cc2cc3cc(O[C@H]4C[C@@H](O[C@H]5C[C@@H](O)[C@H](O)[C@@H](C)O5)[C@@H](O)[C@@H](C)O4)c(C)c(O)c3c(O)c2C(=O)[C@H]1O[C@H]1C[C@@H](O[C@H]2C[C@@H](O[C@H]3C[C@](C)(O)[C@H](O)[C@@H](C)O3)[C@H](O)[C@@H](C)O2)[C@H](O)[C@@H](C)O1 (stereo partly specified) | – | 0.745 µM (active) |
| CC1(C)N=C(N)N=C(N)N1c1ccc(Cl)cc1 | inactive | – |
| Oc1c(I)cc(I)c2cccnc12 | inactive | – |
| CC(=O)[C@H]1CC[C@H]2[C@@H]3C=CC4=CC(=O)CC[C@@]4(C)[C@@H]3CC[C@]12C | inactive | – |
| C[n+]1c2cc(N)ccc2cc2ccc(N)cc21 (tested in a mixture with another compound) | – | 18.2 µM (active) |
| Cc1oc(C)c(C(=O)Nc2ccccc2)c1C | inactive | – |
| Cc1cc(Nc2ccccc2C(=O)O)ccc1Cl | inactive | – |
| COc1ccc(/C=C/C(=O)Nc2ccccc2C(=O)O)cc1OC | – | 2.7 µM (active) |
